Data: PubChem BioAssay AID1159580 (chemical genetic matrix, 2015)
Among all 5,500 compounds or so, about 2,000 (36%) were called active. Roughly 18% stayed inconclusive and do not appear here. No stated cut-off is given here; in the data, active means normalized growth mostly below about 0.91 (no sharp cut-off); inconclusive means no clear call, values can overlap the other calls; inactive means mostly above about 0.92. The list shows a part of the results.

Assay: chemical genetic growth profiling, strain panel (AID 1159580);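 further: tested at 20 µM; growth read once vehicle control cultures reached saturation at 30 °C; 1 = growth at the plate median or of vehicle wells; lower values mean less growth of the strain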
Settings: growth OD

Measured: normalized growth

O[N+]1=CC=CCC1=S.On1ccccc1=S.[Zn]
active: S. cerevisiae deletion strains, locus YJR043C, strain POL32, hits give low values 0.0664 | S. cerevisiae deletion strains, locus YJR066W, strain TOR1, hits give low values 0.00186 | S. cerevisiae deletion strains, locus YJR075W, strain HOC1, hits give low values 0.0642 | S. cerevisiae deletion strains, locus YKL009W, strain mrt4, hits give low values 0.071 | S. cerevisiae deletion strains, locus YKL068W, hits give low values 0.0609 | S. cerevisiae deletion strains, locus YKL085W, strain MDH1 (second series), hits give low values 0.0543 | S. cerevisiae deletion strains, locus YKL085W, strain MDH1, hits give low values 0.0543 | S. cerevisiae deletion strains, locus YKL160W, strain elf1, hits give low values 0.07 | S. cerevisiae deletion strains, locus YKR001C, strain vps1, hits give low values 0.063 | S. cerevisiae deletion strains, locus YKR026C, strain gcn3, hits give low values 0.0676 | S. cerevisiae deletion strains, locus YKR091W, strain srl3, hits give low values 0.0611 | S. cerevisiae deletion strains, locus YLL001W, strain dnm1, hits give low values 0.059 | S. cerevisiae deletion strains, locus YLL026W, hits give low values 0.0586 | S. cerevisiae deletion strains, locus YLL041C, strain sdh2, hits give low values 0.0589 | S. cerevisiae deletion strains, locus YLR027C, strain aat2, hits give low values 0.0567 | S. cerevisiae deletion strains, locus YLR039C, strain RIC1, hits give low values 0.101 | S. cerevisiae deletion strains, locus YLR058C, strain SHM2, hits give low values 0.0528 | S. cerevisiae deletion strains, locus YLR102C, strain apc9, hits give low values 0.0619 | S. cerevisiae deletion strains, locus YLR113W, strain HOG1, hits give low values 0.14 | S. cerevisiae deletion strains, locus YLR221C, strain rsa3, hits give low values 0.0633 | S. cerevisiae deletion strains, locus YLR258W, strain gsy2, hits give low values 0.0677 | S. cerevisiae deletion strains, locus YLR262C, strain YPT6 (second series), hits give low values 0.0872 | S. cerevisiae deletion strains, locus YLR262C, strain YPT6, hits give low values 0.116 | S. cerevisiae deletion strains, locus YLR268W, strain sec22, hits give low values 0.0675 | S. cerevisiae deletion strains, locus YLR320W, strain mms22, hits give low values 0.0954 | S. cerevisiae deletion strains, locus YLR330W, strain CHS5, hits give low values 0.0529 | S. cerevisiae deletion strains, locus YLR342W, strain FKS1 (second series), hits give low values 0.0696 | S. cerevisiae deletion strains, locus YLR342W, strain FKS1, hits give low values 0.0672 | S. cerevisiae deletion strains, locus YLR357W, strain rsc2, hits give low values 0.128 | S. cerevisiae deletion strains, locus YLR370C, strain arc18, hits give low values 0.0633 | S. cerevisiae deletion strains, locus YLR371W, strain rom2, hits give low values 0.0617 | S. cerevisiae deletion strains, locus YLR384C, strain iki3, hits give low values 0.0637 | S. cerevisiae deletion strains, locus YLR418C, strain cdc73, hits give low values 0.0957 | S. cerevisiae deletion strains, locus YML016C, strain PPZ1, hits give low values 0.0508 | S. cerevisiae deletion strains, locus YML032C, strain rad52, hits give low values 0.0712 | S. cerevisiae deletion strains, locus YML120C, strain ndi1, hits give low values 0.0615 | S. cerevisiae deletion strains, locus YML124C, strain tub3, hits give low values 0.061 | S. cerevisiae deletion strains, locus YMR058W, strain fet3, hits give low values 0.0596 | S. cerevisiae deletion strains, locus YMR078C, strain ctf18, hits give low values 0.0748 | S. cerevisiae deletion strains, locus YMR125W, strain sto1, hits give low values 0.0764 | S. cerevisiae deletion strains, locus YMR129W, hits give low values 0.059 | S. cerevisiae deletion strains, locus YMR205C, strain PFK2, hits give low values 0.0932 | S. cerevisiae deletion strains, locus YMR223W, strain ubp8, hits give low values 0.0633 | S. cerevisiae deletion strains, locus YMR231W, strain pep5, hits give low values 0.0701 | S. cerevisiae deletion strains, locus YMR263W, strain SAP30, hits give low values 0.0599 | S. cerevisiae deletion strains, locus YMR307W, strain GAS1, hits give low values 0.132 | S. cerevisiae deletion strains, locus YNL067W, strain RPL9B, hits give low values 0.0487 | S. cerevisiae deletion strains, locus YNL071W, strain lat1, hits give low values 0.0631 | S. cerevisiae deletion strains, locus YNL128W, strain TEP1, hits give low values 0.0641 | S. cerevisiae deletion strains, locus YNL183C, strain NPR1, hits give low values 0.00323 | S. cerevisiae deletion strains, locus YNL209W, strain ssb2, hits give low values 0.0623 | S. cerevisiae deletion strains, locus YNL233W, strain BNI4, hits give low values 0.0571 | S. cerevisiae deletion strains, locus YNL248C, strain rpa49, hits give low values 0.0755 | S. cerevisiae deletion strains, locus YNL250W, strain rad50, hits give low values 0.0654 | S. cerevisiae deletion strains, locus YNL271C, strain bni1, hits give low values 0.074 | S. cerevisiae deletion strains, locus YNL298W, strain CLA4, hits give low values 0.0625 | S. cerevisiae deletion strains, locus YNL307C, strain MCK1, hits give low values 0.0674 | S. cerevisiae deletion strains, locus YNL322C, strain KRE1 (second series), hits give low values 0.0696 | S. cerevisiae deletion strains, locus YNR049C, strain mso1, hits give low values 0.0598 | S. cerevisiae deletion strains, locus YNR052C, strain pop2, hits give low values 0.0619 | S. cerevisiae deletion strains, locus YOL147C, strain pex11, hits give low values 0.0583 | S. cerevisiae deletion strains, locus YOR001W, strain rrp6, hits give low values 0.0748 | S. cerevisiae deletion strains, locus YOR061W, strain CKA2, hits give low values 0.049 | S. cerevisiae deletion strains, locus YOR069W, strain VPS5, hits give low values 0.0493 | S. cerevisiae deletion strains, locus YOR070C, strain gyp1, hits give low values 0.064 | S. cerevisiae deletion strains, locus YOR080W, strain dia2, hits give low values 0.0707 | S. cerevisiae deletion strains, locus YOR083W, strain WHI5, hits give low values 0.0734 | S. cerevisiae deletion strains, locus YOR106W, strain vam3, hits give low values 0.0661 | S. cerevisiae deletion strains, locus YOR136W, strain idh2, hits give low values 0.0716 | S. cerevisiae deletion strains, locus YOR144C, strain elg1, hits give low values 0.0584 | S. cerevisiae deletion strains, locus YOR184W, strain ser1, hits give low values 0.0698 | S. cerevisiae deletion strains, locus YOR231W, strain MKK1, hits give low values 0.116 | S. cerevisiae deletion strains, locus YOR265W, strain rbl2, hits give low values 0.064 | S. cerevisiae deletion strains, locus YOR270C, strain vph1, hits give low values 0.0915 | S. cerevisiae deletion strains, locus YOR290C, strain snf2, hits give low values 0.0656 | S. cerevisiae deletion strains, locus YOR316C, strain cot1, hits give low values 0.0596 | S. cerevisiae deletion strains, locus YPL051W, strain arl3, hits give low values 0.0708 | S. cerevisiae deletion strains, locus YPL055C, strain LGE1, hits give low values 0.0796 | S. cerevisiae deletion strains, locus YPL078C, strain atp4, hits give low values 0.07 | S. cerevisiae deletion strains, locus YPL106C, strain sse1, hits give low values 0.109 | S. cerevisiae deletion strains, locus YPL240C, strain hsp82, hits give low values 0.0591 | S. cerevisiae deletion strains, locus YPL256C, strain CLN2, hits give low values 0.114 | S. cerevisiae deletion strains, locus YPR119W, strain clb2, hits give low values 0.0639 | S. cerevisiae deletion strains, locus YPR141C, strain kar3, hits give low values 0.0689 | S. cerevisiae deletion strains, locus YPR163C, strain tif3, hits give low values 0.0727 | S. cerevisiae deletion strains, locus YPR167C, strain met16, hits give low values 0.0637 | S. cerevisiae deletion strains, strain wtn01, hits give low values 0.0638 | S. cerevisiae strains, strain wild type, hits give low values 0.0514
